Screens deposited in PubChem by Sanford-Burnham Center for Chemical Genomics.
The list is not random: actives were taken first. Their share in the collection is about 3%.
SENP8 block-1 – inhibitors of human SENP8 protease | Q96LD8 | recombinant SENP8, Nedd8 substrate fluorescence | inhibition, % at 20 µM | hit rate 0.64% among 360,000 | AID 602440; in the data active = inhibition mostly above about 40%, no sharp cut-off; inactive = mostly below about 27%
SENP8 block-2 – SENP8 protease inhibition; purified SENP8, Z-RLRGG-aminoluciferin cleavage, luminescence; inhibition, % at 10 µM; hit rate 1.2% among 330,000; AID 2540; in the data active = inhibition above about 50%
C8 TRAIL sens – caspase-8 TRAIL sensitization | NB7+C8 cells + TRAIL, ATPlite viability luminescence | inhibition (viability loss, TRAIL sensitization), % at 10 µM | hit rate 1% among 360,000;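 active = compounds causing at least 50% loss of cell viability in the single-dose screen, relative to plate controls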
PPC-1+TRAIL kill – PPC-1 cancer cell killing with TRAIL present. PPC-1 cells + TRAIL, ATPLite viability luminescence. cell killing (% activity), % at 4 µM or 5 µM. hit rate 0.41% among 220,000. AID 1443;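 active = cell killing above 50% in the first pass at 4 µM, then a duplicate retest at 5 µM averaging 50% or more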
SENP7 block – blocks the human protease SENP7. recombinant SENP7, Z-RLRGG-aminoluciferin luminescence, 40 min. AID 434973. hit rate 1.5% among 330,000. inhibition, % at 5 µM;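 active = inhibition above about 50% at the single test dose, limit read from the data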
Target sequence (Q9BQF6 706-1050 limits assumed): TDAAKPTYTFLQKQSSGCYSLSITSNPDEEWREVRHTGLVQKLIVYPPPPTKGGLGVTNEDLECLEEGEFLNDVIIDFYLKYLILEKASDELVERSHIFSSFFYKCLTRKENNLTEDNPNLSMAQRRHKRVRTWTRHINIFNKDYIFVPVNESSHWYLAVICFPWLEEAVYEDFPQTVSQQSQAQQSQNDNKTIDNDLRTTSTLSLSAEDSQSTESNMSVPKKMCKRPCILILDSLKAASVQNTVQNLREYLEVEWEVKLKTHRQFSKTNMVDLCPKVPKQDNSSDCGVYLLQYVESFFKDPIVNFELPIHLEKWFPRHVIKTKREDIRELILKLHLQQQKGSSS
SENP6 block – SENP6 protease inhibition | Q9GZR1 | Recombinant SENP6 catalytic domain, aminoluciferin luminescence | inhibition, % at 10 µM | hit rate 1.8% among 330,000 | AID 2599;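 active = inhibition above about 50% at the single tested dose, limit read from the data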
SENP8 confirm – human SENP8 inhibition, confirmed; shares compounds with SENP7 block; Recombinant SENP8, Z-RLRGG-aminoluciferin luminescence, 60 min; inhibition, % at 12.5 µM; hit rate 40% among 6,200; AID 488912;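 active = mean inhibition across replicates above about 50%, limit read from the data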
SENP6 conf – human SENP6 inhibition, confirmed; shares compounds with SENP7 block; recombinant SENP6, Z-RLRGG-aminoluciferin luminescence; inhibition, % at 12.5 µM; hit rate 58% among 6,200; AID 488915
SENP7 confirm – human SENP7 inhibition, confirmed; recombinant SENP7, Z-RLRGG-aminoluciferin luminescence, 40 min; hit rate 69% among 6,200; inhibition, % at 12.5 µM; shares compounds with SENP7 block; AID 488917
Casp3 SENP sel – caspase-3 inhibition (SENP selectivity assay); shares compounds with SENP7 block; purified caspase-3, Z-DEVD-aminoluciferin luminescence, 60 min; inhibition, % at 12.5 µM; hit rate 60% among 6,200; AID 488918;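 active = mean inhibition above about 50%, limit read from the data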
Target sequence (P42574 28-227 limits assumed): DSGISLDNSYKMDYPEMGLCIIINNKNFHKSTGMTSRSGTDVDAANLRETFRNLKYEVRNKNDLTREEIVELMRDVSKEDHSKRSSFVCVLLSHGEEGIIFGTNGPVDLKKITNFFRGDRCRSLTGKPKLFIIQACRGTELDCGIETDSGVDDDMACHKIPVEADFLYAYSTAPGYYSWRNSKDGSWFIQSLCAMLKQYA
SENP luc ctr – counter-screen for SENP inhibitors: luminescence interference; shares compounds with SENP7 block; hit rate 39% among 6,200; Pre-incubated SENP8/Z-RLRGG-aminoluciferin, luciferase luminescence interference; AID 488919; inhibition, % at 12.5 µM;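 active = mean inhibition above about 50% when retested at one dose, limit read from the data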
A number is an active result.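 The calls were made as follows, unless noted: active = mean inhibition above about 50% in the one-dose retest (limit read from the data); inactive = the rest.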

How did Cc1ccccc1Nc1nc2ccccc2s1 do in these assays?
SENP8 block-1: inactive; SENP8 block-2: 68; C8 TRAIL sens: inactive; PPC-1+TRAIL kill: inactive; SENP7 block: 72; SENP6 block: inactive; SENP8 confirm: 84; SENP6 conf: 84; SENP7 confirm: 95; Casp3 SENP sel: 69; SENP luc ctr: 71

Results for COc1ccc(-c2ccc(-c3noc(-c4ccccc4F)n3)c(OC)n2)cc1 ?
SENP8 block-1: inactive; C8 TRAIL sens: inactive; PPC-1+TRAIL kill: inactive

What do the screens show for `NC(=O)c1ccsc1NC(=O)c1ccc(S(=O)(=O)N2CCCCC2)cc1`?
SENP8 block-1: inactive; SENP8 block-2: 57.8; C8 TRAIL sens: inactive; PPC-1+TRAIL kill: inactive; SENP7 block: inactive; SENP6 block: 66.7; SENP8 confirm: 56.8; SENP6 conf: 71.9; SENP7 confirm: 91.7; Casp3 SENP sel: 55.8; SENP luc ctr: inactive

What do the screens show for `N#CC1=C(N)Oc2n[nH]c(-c3cccs3)c2C1c1ccccc1C(=O)O` (stereo unspecified)?
SENP8 block-1: inactive; SENP8 block-2: inactive; C8 TRAIL sens: inactive; PPC-1+TRAIL kill: inactive; SENP7 block: inactive; SENP6 block: inactive

What do the screens show for `CCOc1ccc(NC(=S)Nc2cccc3ccccc23)cc1`?
SENP8 block-1: inactive; SENP8 block-2: 50; C8 TRAIL sens: inactive; SENP7 block: inactive; SENP6 block: 88; SENP8 confirm: inactive; SENP6 conf: inactive; SENP7 confirm: inactive; Casp3 SENP sel: inactive; SENP luc ctr: inactive

What do the screens show for `O=C(CCNS(=O)(=O)c1cccc(C(F)(F)F)c1)NC1CC1`?
SENP8 block-1: inactive; SENP8 block-2: inactive; C8 TRAIL sens: inactive; SENP7 block: inactive; SENP6 block: inactive

How did Cc1ccc(NC2=CC(=O)C(=O)c3ccccc32)cc1 do in these assays?
SENP8 block-1: inactive; SENP8 block-2: 55; C8 TRAIL sens: 91; PPC-1+TRAIL kill: inactive; SENP7 block: inactive; SENP6 block: 66; SENP8 confirm: inactive; SENP6 conf: 66; SENP7 confirm: inactive; Casp3 SENP sel: inactive; SENP luc ctr: inactive

How did O=C(/C=C/c1ccccc1)Nc1cccnc1Cl do in these assays?
SENP8 block-1: inactive; SENP8 block-2: 66; C8 TRAIL sens: inactive; SENP7 block: inactive; SENP6 block: 74; SENP8 confirm: 69; SENP6 conf: 60; SENP7 confirm: 90; Casp3 SENP sel: 84; SENP luc ctr: 73

How did Cc1ccc(CSc2nnc(-c3ccncc3)n2C)cc1 do in these assays?
SENP8 block-1: inactive; SENP8 block-2: inactive; C8 TRAIL sens: inactive; PPC-1+TRAIL kill: inactive; SENP7 block: inactive; SENP6 block: inactive

Results for Cc1cc(C)nc(N/N=C/c2sccc2C)n1 ?
SENP8 block-1: inactive; SENP8 block-2: inactive; C8 TRAIL sens: inactive; PPC-1+TRAIL kill: inactive; SENP7 block: inactive; SENP6 block: inactive

Results for Cn1ccsc1=NC(=O)c1ccc(Cl)cc1 ?
SENP8 block-1: inactive; SENP8 block-2: inactive; C8 TRAIL sens: inactive; PPC-1+TRAIL kill: inactive; SENP7 block: inactive; SENP6 block: inactive

What do the screens show for `CC(=O)c1sc(NC(=O)c2ccccc2F)nc1C`?
SENP8 block-1: inactive; SENP8 block-2: 83.3; C8 TRAIL sens: inactive; PPC-1+TRAIL kill: inactive; SENP7 block: 87.1; SENP6 block: 82.9; SENP8 confirm: 86.4; SENP6 conf: 84.2; SENP7 confirm: 97.4; Casp3 SENP sel: 93.3; SENP luc ctr: 85.2

How did CCOC(=O)c1sc2nc3c(SCC(=O)O)cc(C(=O)c4cc(F)ccc4O)cn3c(=O)c2c1C do in these assays?
SENP8 block-1: inactive; C8 TRAIL sens: inactive; PPC-1+TRAIL kill: inactive

Results for O=S(=O)(NCC(c1cccnc1)N1CCN(c2ccccc2)CC1)c1cccs1 (stereo unspecified) ?
SENP8 block-1: inactive; SENP8 block-2: inactive; C8 TRAIL sens: inactive; PPC-1+TRAIL kill: inactive; SENP7 block: inactive; SENP6 block: inactive

What do the screens show for `N/C(=N\OC(=O)c1ccc2c(c1)OCO2)c1ccncc1`?
SENP8 block-1: inactive; SENP8 block-2: inactive; C8 TRAIL sens: 60.1; PPC-1+TRAIL kill: inactive; SENP7 block: 60.5; SENP6 block: 68.1; SENP8 confirm: 53.0; SENP6 conf: inactive; SENP7 confirm: 76.0; Casp3 SENP sel: 82.3; SENP luc ctr: 59.5

How did CC(=O)c1ccc(NC(=O)/C(Cl)=C/c2ccccc2)cc1 do in these assays?
SENP8 block-1: inactive; SENP8 block-2: inactive; C8 TRAIL sens: inactive; PPC-1+TRAIL kill: inactive; SENP7 block: 85; SENP6 block: 67; SENP8 confirm: inactive; SENP6 conf: inactive; SENP7 confirm: inactive; Casp3 SENP sel: inactive; SENP luc ctr: inactive

What do the screens show for `CCCCn1c(NC(C)=O)c(C#N)c2nc3ccccc3nc21`?
SENP8 block-1: inactive; SENP8 block-2: inactive; C8 TRAIL sens: inactive; PPC-1+TRAIL kill: inactive; SENP7 block: 66; SENP6 block: 97; SENP8 confirm: inactive; SENP6 conf: inactive; SENP7 confirm: inactive; Casp3 SENP sel: inactive; SENP luc ctr: inactive

How did COc1ccc(S(=O)(=O)N(C)C[C@H]2Oc3ccc(NC(=O)Cc4cn(C)c5ccccc45)cc3C(=O)N([C@@H](C)CO)C[C@@H]2C)cc1 do in these assays?
SENP8 block-1: inactive; SENP8 block-2: inactive; C8 TRAIL sens: inactive; SENP7 block: inactive; SENP6 block: inactive

How did Cc1nc(Cl)cc(N/N=C/c2ccc(O)cc2O)n1 do in these assays?
SENP8 block-1: inactive; SENP8 block-2: 93; C8 TRAIL sens: inactive; SENP7 block: 95; SENP6 block: 97; SENP8 confirm: 92; SENP6 conf: 92; SENP7 confirm: 100; Casp3 SENP sel: 92; SENP luc ctr: 92

How did Cc1cc(C(=O)Nc2ccc(S(=O)(=O)N3CCCC3)cc2)no1 do in these assays?
SENP8 block-1: inactive; SENP8 block-2: inactive; C8 TRAIL sens: inactive; PPC-1+TRAIL kill: inactive; SENP7 block: inactive; SENP6 block: inactive

What do the screens show for `S=C(NCc1ccc2c(c1)OCO2)Nc1ccc2nsnc2c1`?
SENP8 block-1: inactive; SENP8 block-2: inactive; C8 TRAIL sens: inactive; PPC-1+TRAIL kill: inactive; SENP7 block: inactive; SENP6 block: inactive

What do the screens show for `CCN(CC)C(=O)c1ccc(/C=C/c2c[nH]c3ccccc23)[n+](C)c1`?
SENP8 block-1: inactive; SENP8 block-2: inactive; C8 TRAIL sens: inactive; PPC-1+TRAIL kill: inactive; SENP7 block: inactive; SENP6 block: inactive
